Results filed as inconclusive are left out. Calls of active or inactive are those of the source. Unless noted, calls come from the whole dose curve; as a rule, active = well fitted curve in the direction sought with a large enough effect in the repeat runs; inconclusive = weak or mixed curves; inactive = no such curve, though single readings can be large; an effect the other way counts as inactive or inconclusive.
Tests used:
[1] = A CellTox Green Cytotoxicity Assay to monitor cytotoxicity in HepG2 cells - 24 hour (AID 1224878); note: nearly all actives have a fitted effect of over 45% in size
Summary of the method: (§1)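 Cytotoxicity was tracked as dead-cell DNA fluorescence in HepG2 cells treated with test compounds at 37 C; each time-point value comes from one kinetic series spanning 0, 8, 16, 24, 32 and 40 h.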

[2] = qHTS RealTime-Glo MT Cell Viability Assay in HEK293 cells - 0 hour (AID 1224880); note: top concentration of the series differs between compounds; nearly all actives have a fitted effect of over 45% in size
Summary of the method: (§2)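 Kinetic, non-lysing viability readout. Seed HEK293 (600/well) with reagent, incubate 5 h at 37 C/5% CO2, pin 23 nL compound in DMSO, incubate at 37 C, read luminescence at 0, 8, 16, 24, 32, 40 h.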

[3] = A CellTox Green Cytotoxicity Assay to monitor cytotoxicity in HEK293 cells - 32 hour (AID 1224881); note: nearly all actives have a fitted effect of over 40% in size
Summary of the method: (§3)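 Real-time, in one plate: 600 HEK293 cells/well with dead-cell DNA dye, pinned compound after 5 h, 37 C incubation over 40 h; viable cells give no appreciable fluorescence.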

[4] = A CellTox Green Cytotoxicity Assay to monitor cytotoxicity in HepG2 cells - 0 hour (AID 1224882); note: nearly all actives have a fitted effect of over 35% in size
Summary of the method: as §1

[5] = A CellTox Green Cytotoxicity Assay to monitor cytotoxicity in HepG2 cells - 32 hour (AID 1224883); note: nearly all actives have a fitted effect of over 50% in size
Summary of the method: as §1

[6] = A CellTox Green Cytotoxicity Assay to monitor cytotoxicity in HEK293 cells - 8 hour (AID 1224884); note: nearly all actives have a fitted effect of over 35% in size
Summary of the method: as §3

[7] = qHTS RealTime-Glo MT Cell Viability Assay in HepG2 cells - 16 hour (AID 1224885); note: nearly all actives have a fitted effect of over 50% in size
Summary of the method: (§4)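 qHTS, HepG2, 600 cells/well, RealTime-Glo (NanoLuc + prosubstrate) added with cells; 5 h preincubation; DMSO compound addition; 37 C; luminescence at 0/8/16/24/32/40 h.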

[8] = qHTS RealTime-Glo MT Cell Viability Assay in HEK293 cells - 24 hour (AID 1224886); note: top concentration of the series differs between compounds; nearly all actives have a fitted effect of over 50% in size
Summary of the method: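 Assay medium contained NanoLuc luciferase plus cell-permeant prosubstrate, added with HEK293 cells at 600 cells/well. After 5 h at 37 C/5% CO2 compounds were added; plates stayed at 37 C for 40 h with serial luminescence reads.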

[9] = qHTS RealTime-Glo MT Cell Viability Assay in HEK293 cells - 8 hour (AID 1224887); note: top concentration of the series differs between compounds; nearly all actives have a fitted effect of over 50% in size
Summary of the method: as §2

[10] = A CellTox Green Cytotoxicity Assay to monitor cytotoxicity in HEK293 cells - 16 hour (AID 1224888); note: nearly all actives have a fitted effect of over 35% in size
Summary of the method: as §3

[11] = qHTS RealTime-Glo MT Cell Viability Assay in HepG2 cells - 0 hour (AID 1224889); note: nearly all actives have a fitted effect of over 50% in size
Summary of the method: as §4

[12] = qHTS assay to identify small molecule antagonists of the estrogen receptor alpha (ER-alpha) signaling pathway using the BG1 cell line in the presence of 0.1 nM 17-beta-estradiol - cell viability counter screen (AID 1259241); note: nearly all actives have a fitted effect of over 40% in size
Summary of the method: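 Following 5 days in phenol red-free medium with charcoal-stripped serum, VM7Luc4E2 cells received test compounds alongside 0.1 nM 17beta-estradiol (final) at 37C for 22 hr. Live cells were then quantified via protease-substrate fluorescence.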

[13] = qHTS assay to identify small molecule antagonists of the androgen receptor (AR) signaling pathway using the MDA cell line in the presence of 0.5 nM R1881 - cell viability counter screen (AID 1259242); note: nearly all actives have a fitted effect of over 45% in size
Summary of the method: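 Cells seeded at 3,000/well and allowed 5 hr at 37C, 0% CO2 before compound transfer and R1881 (0.5 nM final) addition; 16 hr later, live-cell protease fluorescence indicated cytotoxicity.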

[14] = qHTS assay to identify small molecule HDAC inhibitors - cell viability counter screen (AID 1259365)
Summary of the method: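 HCT-116 wild-type, overnight attachment; 2hr drug exposure, 37C; CellTiter-Glo luminescent ATP readout after 30min RT.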

[15] = A CellTox Green Cytotoxicity Assay to monitor cytotoxicity in HepG2 cells - 8 hour (AID 1224890); note: nearly all actives have a fitted effect of over 45% in size
Summary of the method: as §1

[16] = qHTS assay to identify small molecule phospholipidosis (PLD) inducers (AID 1259344; active = well fitted curve in the direction sought with a large enough effect; an effect the other way counts as inactive or inconclusive)
Summary of the method: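 Cells (HepG2, 900 per well) attach for 4 h, receive LipidTOX Red and compound together, incubate 24 h at 37 C, are fixed 30 min with paraformaldehyde/Hoechst, then imaged at one site per well.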

[17] = qHTS assay to identify small molecule HDAC inhibitors (AID 1259364)
Summary of the method: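 HCT-116 wt cells, 1,500/well, overnight attach. Compounds (DMSO) 2 h, 37 °C. HDAC-Glo I/II, 30 min RT. Luminescence.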

[18] = A CellTox Green Cytotoxicity Assay to monitor cytotoxicity in HepG2 cells - 40 hour (AID 1224879); note: nearly all actives have a fitted effect of over 40% in size
Summary of the method: as §1

[19] = biological target: Androgen receptor (Homo sapiens) (UniProt P10275); test: qHTS assay to identify small molecule antagonists of the androgen receptor (AR) signaling pathway using the MDA cell line in the presence of 0.5 nM R1881 (AID 1259243); note: nearly all actives have a fitted effect of over 50% in size
Androgen receptor (Homo sapiens), sequence (P10275 whole entry, looked up): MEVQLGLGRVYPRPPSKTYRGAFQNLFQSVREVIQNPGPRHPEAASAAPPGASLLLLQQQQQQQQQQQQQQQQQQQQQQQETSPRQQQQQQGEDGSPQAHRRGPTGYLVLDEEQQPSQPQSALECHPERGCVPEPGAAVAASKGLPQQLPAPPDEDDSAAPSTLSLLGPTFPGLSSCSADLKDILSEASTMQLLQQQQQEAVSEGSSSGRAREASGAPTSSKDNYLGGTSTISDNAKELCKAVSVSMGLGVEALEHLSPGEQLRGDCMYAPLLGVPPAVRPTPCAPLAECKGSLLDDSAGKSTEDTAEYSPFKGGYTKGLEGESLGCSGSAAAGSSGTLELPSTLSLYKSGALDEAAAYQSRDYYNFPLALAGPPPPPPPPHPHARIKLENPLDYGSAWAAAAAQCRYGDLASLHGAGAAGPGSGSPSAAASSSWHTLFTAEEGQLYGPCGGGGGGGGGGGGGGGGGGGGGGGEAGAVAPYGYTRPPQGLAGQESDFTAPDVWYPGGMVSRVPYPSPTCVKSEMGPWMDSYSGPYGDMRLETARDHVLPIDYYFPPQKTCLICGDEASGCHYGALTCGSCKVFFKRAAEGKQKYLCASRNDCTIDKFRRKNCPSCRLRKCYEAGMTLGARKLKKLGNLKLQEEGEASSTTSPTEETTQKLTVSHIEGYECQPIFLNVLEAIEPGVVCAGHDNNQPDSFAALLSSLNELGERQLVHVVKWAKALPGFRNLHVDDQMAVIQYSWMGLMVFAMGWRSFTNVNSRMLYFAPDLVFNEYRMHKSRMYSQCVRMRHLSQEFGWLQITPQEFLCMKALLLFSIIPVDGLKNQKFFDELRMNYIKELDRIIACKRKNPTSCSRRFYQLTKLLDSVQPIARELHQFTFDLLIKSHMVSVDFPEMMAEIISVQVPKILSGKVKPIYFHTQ
Summary of the method: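 Luminescence from an AR/GR-responsive MMTV-luciferase construct in MDA-kb2 breast carcinoma cells, read 30 min after ONE-Glo, following 16 hr co-treatment with compounds and 0.5 nM R1881.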

[20] = biological target: Estrogen receptor (Homo sapiens) (UniProt P03372); test: qHTS assay to identify small molecule antagonists of the estrogen receptor alpha (ER-alpha) signaling pathway using the BG1 cell line in the presence of 0.1 nM 17-beta-estradiol (AID 1259244); note: nearly all actives have a fitted effect of over 50% in size
Estrogen receptor (Homo sapiens), sequence (P03372 whole entry, looked up): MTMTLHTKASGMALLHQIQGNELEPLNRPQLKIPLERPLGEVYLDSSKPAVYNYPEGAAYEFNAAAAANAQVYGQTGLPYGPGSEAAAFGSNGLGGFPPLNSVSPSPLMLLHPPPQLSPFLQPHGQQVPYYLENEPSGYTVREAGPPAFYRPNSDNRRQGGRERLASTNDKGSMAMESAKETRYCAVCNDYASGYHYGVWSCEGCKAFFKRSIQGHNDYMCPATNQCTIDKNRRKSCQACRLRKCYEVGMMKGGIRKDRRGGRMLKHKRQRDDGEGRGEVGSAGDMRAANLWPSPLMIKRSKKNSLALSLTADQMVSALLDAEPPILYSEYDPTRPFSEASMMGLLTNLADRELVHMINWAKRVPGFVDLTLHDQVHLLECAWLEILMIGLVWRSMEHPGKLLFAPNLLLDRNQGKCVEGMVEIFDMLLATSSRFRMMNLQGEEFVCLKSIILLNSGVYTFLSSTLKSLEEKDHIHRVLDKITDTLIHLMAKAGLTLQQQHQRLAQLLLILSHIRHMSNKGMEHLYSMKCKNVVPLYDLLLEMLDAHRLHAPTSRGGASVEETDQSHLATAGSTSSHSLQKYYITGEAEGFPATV
Summary of the method: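 Luciferase signal from VM7Luc4E2 ERE-reporter cells, co-dosed with test compound and 0.1 nM final 17beta-estradiol for 22 h, read with ONE-Glo.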
% is set by controls: 0 for no effect and ±100 for the full control effect.

CC(C)(Sc1cc(C(C)(C)C)c(O)c(C(C)(C)C)c1)Sc1cc(C(C)(C)C)c(O)c(C(C)(C)C)c1
inactive: Potency [1] | Potency [2] | Potency [3] | Potency [4] | Potency [5] | Potency [6] | outcome [7] | outcome [8] | outcome [9] | Potency [10] | Potency [11] | outcome [12] | outcome [13] | outcome [14]

CNCCc1ccccn1
inactive: Potency [1] | Potency [2] | Potency [3] | Potency [4] | Potency [5] | Potency [6] | outcome [7] | outcome [8] | outcome [9] | Potency [10] | Potency [11] | Potency [15] | outcome [12] | outcome [13] | Potency [16] | Potency [17] | outcome [14]

CCCCCCCCCCCCCCCC(=O)OC
inactive: cytotoxicity increase [18] -22.4% [at 15.8 µM] | activity change, negative = cytotoxicity [2] -3.44% [at 15.8 µM] | cytotoxicity increase [3] -5.35% [at 15.8 µM] | cytotoxicity [4] -12.7% [at 15.8 µM] | cytotoxicity increase [5] -21.5% [at 15.8 µM] | cytotoxicity increase [6] -3.06% [at 15.8 µM] | activity change, negative = cytotoxic [7] -7.62% [at 15.8 µM] | activity change, negative = cytotoxicity [9] 0.781% [at 15.8 µM] | activity change [10] 0.239% [at 15.8 µM, hits give high values] | activity change, negative = cytotoxicity [11] -16.3% [at 15.8 µM] | cytotoxicity increase [15] -16.6% [at 15.8 µM] | activity change, negative = cytotoxicity [12] 6.9% [at 19 µM] | viability change, negative = cytotoxic [13] 3.68% [at 19 µM] | activity change, negative = inhibition [17] 2.36% [at 19 µM] | activity change, negative = cytotoxicity [14] -1.77% [at 19 µM]

N#Cc1cc(NC(=O)C(=O)O)c(Cl)c(NC(=O)C(=O)O)c1
inactive: Potency [18] | Potency [2] | Potency [3] | Potency [4] | Potency [5] | Potency [6] | outcome [7] | outcome [9] | Potency [10] | Potency [11] | outcome [12] | outcome [13] | Potency [19] | outcome [20] | Potency [17]

O=C1Nc2ccccc2C1=O
inactive: Potency [18] | Potency [3] | Potency [4] | Potency [5] | Potency [6] | outcome [7] | Potency [10] | Potency [11] | Potency [15] | outcome [12] | outcome [13] | Potency [17] | outcome [14]

C[C@H]1COc2c(C3(N)CC3)c(F)cc3c(=O)c(C(=O)O)cn1c23
inactive: Potency [18] | Potency [2] | Potency [3] | Potency [4] | Potency [5] | Potency [6] | outcome [7] | outcome [9] | Potency [10] | Potency [11] | Potency [15] | outcome [12] | outcome [13] | Potency [16] | Potency [17] | outcome [14]

CC1=C(O)C(=O)CO1
inactive: Potency [18] | Potency [3] | Potency [4] | Potency [5] | Potency [6] | outcome [7] | outcome [8] | outcome [9] | Potency [10] | Potency [11] | outcome [12] | outcome [13] | outcome [20] | Potency [17] | outcome [14]

CCN(CC)CC
inactive: Potency [2] | Potency [3] | Potency [4] | Potency [5] | Potency [6] | outcome [7] | outcome [8] | outcome [9] | Potency [10] | Potency [11] | Potency [15] | outcome [12] | outcome [13] | outcome [20]

Nc1ccc(C(=O)NCC(=O)O)cc1
inactive: Potency [2] | Potency [3] | Potency [4] | Potency [5] | Potency [6] | outcome [7] | outcome [8] | outcome [9] | Potency [10] | Potency [11] | Potency [15] | outcome [12] | outcome [13] | outcome [20] | Potency [16] | Potency [17] | outcome [14]
